Assay results published in PubChem BioAssay.
Inconclusive results are not listed. Calls of active or inactive are those of the source.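 How the source made its calls, unless noted: active means at least 20% inhibition of 6-phosphogluconate dehydrogenase activity; inactive means the rest.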

Assays:
[1] = hESC survival regulators, cell-based (AID 493140; call rule not given here;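 further: cells exposed to compounds for four days before counting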); details: human embryonic stem cell survival screen; stronger effect = higher value
[2] = target: 6-phosphogluconate dehydrogenase, decarboxylating (Homo sapiens) (UniProt P52209); test: 6PGD enzyme inhibitors, primary screen, biochemical, human, recombinant enzyme, NADPH absorbance (AID 1159550); details: recombinant 6PGD, NADPH absorbance 341 nm; at 10 µM; stronger effect = higher value
6-phosphogluconate dehydrogenase, decarboxylating (Homo sapiens), sequence (P52209 whole entry, looked up): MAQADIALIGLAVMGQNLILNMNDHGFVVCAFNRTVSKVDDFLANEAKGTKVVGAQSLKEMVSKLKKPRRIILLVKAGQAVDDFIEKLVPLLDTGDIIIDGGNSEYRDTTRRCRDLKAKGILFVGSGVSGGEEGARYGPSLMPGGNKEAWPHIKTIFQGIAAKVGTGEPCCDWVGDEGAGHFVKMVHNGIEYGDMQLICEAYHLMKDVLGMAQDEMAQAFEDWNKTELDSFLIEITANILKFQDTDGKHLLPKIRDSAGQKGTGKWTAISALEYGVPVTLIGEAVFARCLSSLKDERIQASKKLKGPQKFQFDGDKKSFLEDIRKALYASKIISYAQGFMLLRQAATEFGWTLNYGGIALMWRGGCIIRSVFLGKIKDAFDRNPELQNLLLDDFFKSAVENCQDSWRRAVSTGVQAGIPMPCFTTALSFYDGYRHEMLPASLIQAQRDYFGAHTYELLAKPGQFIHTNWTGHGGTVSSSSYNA

[3] = target: ATP-dependent translocase ABCB1 (Homo sapiens) (UniProt P08183); test: MDR1 (ABCB1) efflux transporter inhibition, cell-based (AID 377; in the data active means fluorescence slope change above about 50%); details: MDR1-expressing cells, fluorescent substrate accumulation slope; stronger effect = higher value; concentration not given here
ATP-dependent translocase ABCB1 (Homo sapiens), sequence (P08183 whole entry, looked up): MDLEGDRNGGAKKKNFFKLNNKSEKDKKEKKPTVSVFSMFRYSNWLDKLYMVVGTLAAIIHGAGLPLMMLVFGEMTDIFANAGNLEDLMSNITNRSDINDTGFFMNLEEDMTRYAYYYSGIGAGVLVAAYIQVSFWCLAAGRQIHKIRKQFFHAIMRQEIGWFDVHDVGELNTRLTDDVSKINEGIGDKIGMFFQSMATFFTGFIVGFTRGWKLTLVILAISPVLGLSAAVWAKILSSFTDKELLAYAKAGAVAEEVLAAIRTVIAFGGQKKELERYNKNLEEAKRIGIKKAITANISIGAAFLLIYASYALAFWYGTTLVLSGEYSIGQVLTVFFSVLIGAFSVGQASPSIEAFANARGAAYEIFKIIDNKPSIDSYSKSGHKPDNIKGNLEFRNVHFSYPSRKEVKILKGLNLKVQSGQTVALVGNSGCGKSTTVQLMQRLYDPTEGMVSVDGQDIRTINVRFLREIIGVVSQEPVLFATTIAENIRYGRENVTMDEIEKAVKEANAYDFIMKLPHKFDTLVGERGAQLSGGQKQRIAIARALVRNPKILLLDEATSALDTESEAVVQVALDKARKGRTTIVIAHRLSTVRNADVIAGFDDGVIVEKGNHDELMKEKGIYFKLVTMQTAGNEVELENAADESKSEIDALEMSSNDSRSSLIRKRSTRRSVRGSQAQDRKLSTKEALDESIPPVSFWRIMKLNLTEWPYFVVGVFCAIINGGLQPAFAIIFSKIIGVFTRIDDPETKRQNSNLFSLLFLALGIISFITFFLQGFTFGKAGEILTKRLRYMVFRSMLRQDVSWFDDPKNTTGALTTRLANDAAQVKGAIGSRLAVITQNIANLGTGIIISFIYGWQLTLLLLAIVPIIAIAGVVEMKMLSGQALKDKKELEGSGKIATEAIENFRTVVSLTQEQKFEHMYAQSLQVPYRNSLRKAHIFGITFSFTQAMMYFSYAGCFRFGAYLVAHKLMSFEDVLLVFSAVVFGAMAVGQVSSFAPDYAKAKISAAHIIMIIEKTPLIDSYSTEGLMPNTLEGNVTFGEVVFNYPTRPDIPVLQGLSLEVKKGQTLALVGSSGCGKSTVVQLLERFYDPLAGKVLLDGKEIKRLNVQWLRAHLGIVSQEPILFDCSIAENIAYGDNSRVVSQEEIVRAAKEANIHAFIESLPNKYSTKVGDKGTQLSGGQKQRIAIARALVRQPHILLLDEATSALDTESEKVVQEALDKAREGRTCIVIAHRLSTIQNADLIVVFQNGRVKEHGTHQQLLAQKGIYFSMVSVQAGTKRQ

[4] = liver-stage malaria parasite growth inhibition, primary screen, cell-based, HepG2, luciferase luminescence, HepG2 viability (AID 624349; in the data active means parasite load remaining mostly below about 12%, no sharp cut-off; inactive means mostly above about 10%;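 further: 100% = mean of DMSO negative control wells on the same plate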); details: P. berghei liver stage in HepG2, luciferase luminescence, concentration not given here; parasite load remaining: stronger effect = lower value; viability: measured here: HepG2 viability without parasites
[5] = sensitizers of A549 cells to miR-34 induction, primary screen, imaging, A549 dox-inducible miR-34, nuclei and caspase counts (AID 1347080;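 active means compounds whose cell count with miR-34 switched on is under 0.7 times the count with it off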); details: A549 miR-34 inducible, Hoechst nuclei count, 48 h
[6] = target: Mitogen-activated protein kinase 7 (Homo sapiens) (UniProt Q13164); test: ERK5 transactivation activators in reporter cells, primary screen, cell-based, HTS (AID 1508626;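 active means luciferase signal above three times the same-plate solvent-only control wells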;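 further: luciferase driven by Gal4-ERK5 fusion binding five Gal4 sites before minimal TATA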); details: HeLa Gal4-ERK5 transactivation, 18 h, at 5 µM, stronger effect = higher value
Mitogen-activated protein kinase 7 (Homo sapiens), sequence (Q13164 whole entry, looked up, the tested form may be a part): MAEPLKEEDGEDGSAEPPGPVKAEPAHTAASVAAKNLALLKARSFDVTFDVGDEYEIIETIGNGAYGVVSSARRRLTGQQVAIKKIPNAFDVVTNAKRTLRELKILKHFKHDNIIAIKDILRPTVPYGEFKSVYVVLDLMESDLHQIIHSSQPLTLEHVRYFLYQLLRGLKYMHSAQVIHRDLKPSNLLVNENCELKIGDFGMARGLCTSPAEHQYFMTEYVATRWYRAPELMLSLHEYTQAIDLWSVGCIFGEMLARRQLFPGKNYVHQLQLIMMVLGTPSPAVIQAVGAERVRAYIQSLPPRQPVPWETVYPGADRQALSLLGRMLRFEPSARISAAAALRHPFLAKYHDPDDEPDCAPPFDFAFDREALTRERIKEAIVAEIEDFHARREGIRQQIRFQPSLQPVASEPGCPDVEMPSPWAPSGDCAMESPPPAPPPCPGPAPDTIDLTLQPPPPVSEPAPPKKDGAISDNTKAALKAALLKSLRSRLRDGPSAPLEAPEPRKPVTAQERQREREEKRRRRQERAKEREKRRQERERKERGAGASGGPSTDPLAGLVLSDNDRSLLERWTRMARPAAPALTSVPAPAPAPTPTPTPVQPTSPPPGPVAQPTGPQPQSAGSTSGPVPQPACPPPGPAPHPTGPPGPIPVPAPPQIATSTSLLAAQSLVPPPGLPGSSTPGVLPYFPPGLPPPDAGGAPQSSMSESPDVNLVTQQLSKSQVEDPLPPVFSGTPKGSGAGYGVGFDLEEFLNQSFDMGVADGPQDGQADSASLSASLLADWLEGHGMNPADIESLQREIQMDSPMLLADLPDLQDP

Compound	survival [1]	inhibition [2]	fluorescence slope change [3]	parasite load remaining [4]	viability [4]	fold change ([5]; stronger effect = lower value, cell number ratio, induced over uninduced)	fold change ([5]; measured here: relative caspase fold change +Dox/-Dox)	cell count ([5]; measured here: total cells with miR-34 induction, stronger effect = lower value)	cell count ([5]; measured here: total cells without miR-34 induction)	luciferase signal [6]
CC(N)C(O)c1ccc(O)c(O)c1 (stereo unspecified)	3.67 (inactive)	-5.53% (inactive)								
COc1cc2c(cc1O)C[C@H]1c3c(cc(O)c(OC)c3-2)CCN1C		3.02% (inactive)	14.6% (inactive)	91.1% (inactive)	118%	0.885 (inactive)	1.54	8000	9040	56 AU (inactive)
